In PubChem BioAssay (NCATS) one finds Potency, outcome and max response data, which are given here for 15 compounds.

The target of test [1] is Glucocorticoid receptor (Homo sapiens) (UniProt P04150). As to the kind of experiment: qHTS assay for small molecule antagonists of glucocorticoid receptor signaling (AID 588533; active means well fitted inhibition curve with a large enough effect in the signal ratio, with a control signal flat, not every such curve was filed as active; the % refers to the signal ratio;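 further: cells stimulated with 2 nM dexamethasone as agonist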; further: potency means the concentration at half of the fitted maximal effect). The gist of the method:
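Antagonist-mode qHTS: compound titrations added to GRE-bla HeLa cells, then dexamethasone 2 nM final; 18 h, 37 C. CCF4 FRET fluorescence normalized to dexamethasone and DMSO; IC50 from Hill fit.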
For orientation: Quantitative high-throughput screening tests each substance at several concentrations.

Test [2] has as its target Vitamin D3 receptor (Homo sapiens) (UniProt P11473). As to the kind of experiment: qHTS assay for small molecule agonists of vitamin D receptor signaling (AID 588543).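 Further: 0% = DMSO basal and 100% = reference agonist control.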 In a few lines:
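Reporter cells (HEK293T, VDR-UAS-bla) were seeded in medium with 2% charcoal-stripped serum and incubated 5 h, then compounds in concentration series were added for 16 h at 37 °C. Stimulation was scaled between DMSO basal and 50 nM 1α,25-dihydroxyvitamin D3.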

For test [3], the target named is Thyroid hormone receptor beta (Homo sapiens) (UniProt P10828). Briefly: qHTS assay for small molecule agonists of thyroid hormone receptor beta signaling (AID 588545). In a few lines: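 Agonist-mode beta-lactamase reporter assay, HEK 293 cells, 2% charcoal/dextran FBS; cells plated 4 hrs, compound 18 hrs at 37 C, CCF4 2 hrs RT. Normalized to 10 nM T3 (100%) and DMSO (0%); Hill fit gives EC50, efficacy.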
Chain of Thyroid hormone receptor beta (Homo sapiens) (P10828 whole entry, looked up): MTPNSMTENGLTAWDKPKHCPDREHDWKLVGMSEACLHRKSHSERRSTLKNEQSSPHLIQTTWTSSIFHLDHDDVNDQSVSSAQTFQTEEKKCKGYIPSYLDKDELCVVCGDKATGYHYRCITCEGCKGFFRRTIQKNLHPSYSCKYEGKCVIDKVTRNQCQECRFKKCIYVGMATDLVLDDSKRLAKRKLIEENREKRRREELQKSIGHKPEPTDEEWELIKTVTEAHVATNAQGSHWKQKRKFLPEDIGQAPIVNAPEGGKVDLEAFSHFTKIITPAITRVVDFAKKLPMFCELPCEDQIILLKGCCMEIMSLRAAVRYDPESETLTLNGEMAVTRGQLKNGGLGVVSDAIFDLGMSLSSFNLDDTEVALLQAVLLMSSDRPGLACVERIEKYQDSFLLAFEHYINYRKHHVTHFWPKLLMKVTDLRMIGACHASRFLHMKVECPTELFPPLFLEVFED

Test [4] deals with Peroxisome proliferator-activated receptor gamma (Homo sapiens) (UniProt P37231). Briefly: qHTS assay for small molecule agonists of peroxisome proliferator-activated receptor gamma signaling (AID 588536; active means well fitted curve in the direction sought with a large enough effect in the signal ratio, with a control signal flat, not every such curve was filed as active; the % refers to the signal ratio;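 further: 0% = DMSO basal wells and 100% = rosiglitazone at 2 µM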). In a few lines: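 HEK293 UAS-bla reporter line, 1% charcoal/dextran FBS; titration, 16 h, 37 C; CCF4 loading 2 h RT; fluorescence 460/530 nm. Normalized to rosiglitazone 2 uM = 100%, DMSO = 0%.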
Chain of Peroxisome proliferator-activated receptor gamma (Homo sapiens) (P37231 whole entry, looked up): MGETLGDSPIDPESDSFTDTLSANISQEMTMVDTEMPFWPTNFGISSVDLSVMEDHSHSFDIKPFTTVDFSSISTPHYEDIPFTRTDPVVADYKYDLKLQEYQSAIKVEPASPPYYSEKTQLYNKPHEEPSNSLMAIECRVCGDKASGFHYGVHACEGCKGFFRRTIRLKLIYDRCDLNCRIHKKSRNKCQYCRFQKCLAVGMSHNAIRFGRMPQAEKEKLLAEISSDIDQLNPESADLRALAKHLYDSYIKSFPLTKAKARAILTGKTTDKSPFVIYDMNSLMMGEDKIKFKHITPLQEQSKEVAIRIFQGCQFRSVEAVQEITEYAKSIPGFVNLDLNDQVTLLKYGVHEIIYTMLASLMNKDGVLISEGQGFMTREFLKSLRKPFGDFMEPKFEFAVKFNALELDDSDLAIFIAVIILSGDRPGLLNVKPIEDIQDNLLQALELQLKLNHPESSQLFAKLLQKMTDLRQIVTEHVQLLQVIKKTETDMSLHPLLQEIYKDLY

The target is the same in test [5]. As to the kind of experiment: qHTS assay for small molecule antagonists of peroxisome proliferator-activated receptor gamma signaling (AID 588537; active means well fitted inhibition curve with a large enough effect in the signal ratio, with a control signal flat, not every such curve was filed as active; the % refers to the signal ratio; further: potency means the concentration at half of the fitted maximal effect). In a few lines:
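Inhibitors of agonist-stimulated UAS-bla reporter activity were sought in HEK293 cells; rosiglitazone (50 nM) defined full signal and DMSO baseline. Curves fitted to Hill model gave IC50 and efficacy.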

A short description of test [6]: qHTS assay for small molecule agonists of retinoid X receptor alpha signaling (AID 588544). To be noted: HEK293T RXRa-UAS-bla, beta-lactamase reporter, 18 h; 530 nm emission.
For test [7], the target named is Retinoic acid receptor RXR-alpha (Homo sapiens) (UniProt P19793). The test is described as above.
Chain of Retinoic acid receptor RXR-alpha (Homo sapiens) (P19793 whole entry, looked up): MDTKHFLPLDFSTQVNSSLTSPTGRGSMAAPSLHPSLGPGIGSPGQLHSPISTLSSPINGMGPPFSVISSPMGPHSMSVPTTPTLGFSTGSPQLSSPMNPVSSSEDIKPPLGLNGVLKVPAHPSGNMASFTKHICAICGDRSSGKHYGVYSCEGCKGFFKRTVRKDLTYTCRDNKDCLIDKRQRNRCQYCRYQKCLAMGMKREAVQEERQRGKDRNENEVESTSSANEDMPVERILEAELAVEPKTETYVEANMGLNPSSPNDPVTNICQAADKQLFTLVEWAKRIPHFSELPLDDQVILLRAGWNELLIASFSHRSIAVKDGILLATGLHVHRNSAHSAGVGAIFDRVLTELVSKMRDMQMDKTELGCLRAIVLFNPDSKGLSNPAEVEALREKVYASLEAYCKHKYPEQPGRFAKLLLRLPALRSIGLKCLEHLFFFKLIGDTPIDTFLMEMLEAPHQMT
The target of test [8] is Vitamin D3 receptor (Homo sapiens) (UniProt P11473). As to the kind of experiment: qHTS assay for small molecule antagonists of vitamin D receptor signaling (AID 588541).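 Further: receptor activated by calcitriol during compound treatment; series mostly up to about 77 µM; on the % scale 0 is the no-effect control and ±100 the full control effect.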 In a few lines: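 Antagonist-mode beta-lactamase reporter assay: HEK293T VDR-UAS-bla cells were exposed to titrated compound alongside 1-alpha,25-dihydroxyvitamin D3 at 3 nM final for 16 h. Values were normalized to the 50 nM agonist control and DMSO basal, with IC50 and efficacy from Hill equation fits.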

Test [9] can be described thus: qHTS assay for small molecule antagonists of peroxisome proliferator-activated receptor delta signaling (AID 588535; active means well fitted inhibition curve with a large enough effect in the signal ratio, with a control signal flat, not every such curve was filed as active; the % refers to the signal ratio;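 on max response: cells co-treated with a PPAR-delta agonist as stimulator during compound exposure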). To be noted: HEK293T PPARd-UAS-bla, beta-lactamase FRET ratio, 18 h; 460 nm channel. In a few lines:
(§1)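 Cell-based beta-lactamase assay in antagonist mode: 4000 HEK293T PPAR-delta-UAS-bla cells per well, 5 hr preincubation then 18 hr compound incubation at 37 C. IC50 obtained by Hill equation fitting.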

Test [10] concerns the target Peroxisome proliferator-activated receptor delta (Homo sapiens) (UniProt Q03181). The description is as above. In a few lines: as §1

“And” between values parts separate entries of the source, which are not always exact repeats. Equal values may be shown once. Records with an inconclusive call do not appear. The source made the active and inactive calls. Unless noted, the call rests on the fitted dose curve. Numbered stars: 1 amine (or outer) side, 2 acyl side, 3 side chain; on linkers, the order of the positions; unused ones are H or OH. Bridge positions count the residues as written; N and C are the ends. Square brackets hold non-standard residues; d marks the D form. Peptide text beside a SMILES is read from it. I, II: the chains in the order shown. Actinocin(9to1) = Cc1c2oc3c(C)ccc(C(=O)[*:1])c3nc-2c(C(=O)[*:2])c(N)c1=O; NMeV = CN[C@H](C(=O)O)C(C)C; Sar = CNCC(=O)O

Chain of Peroxisome proliferator-activated receptor delta (Homo sapiens) (Q03181 whole entry, looked up): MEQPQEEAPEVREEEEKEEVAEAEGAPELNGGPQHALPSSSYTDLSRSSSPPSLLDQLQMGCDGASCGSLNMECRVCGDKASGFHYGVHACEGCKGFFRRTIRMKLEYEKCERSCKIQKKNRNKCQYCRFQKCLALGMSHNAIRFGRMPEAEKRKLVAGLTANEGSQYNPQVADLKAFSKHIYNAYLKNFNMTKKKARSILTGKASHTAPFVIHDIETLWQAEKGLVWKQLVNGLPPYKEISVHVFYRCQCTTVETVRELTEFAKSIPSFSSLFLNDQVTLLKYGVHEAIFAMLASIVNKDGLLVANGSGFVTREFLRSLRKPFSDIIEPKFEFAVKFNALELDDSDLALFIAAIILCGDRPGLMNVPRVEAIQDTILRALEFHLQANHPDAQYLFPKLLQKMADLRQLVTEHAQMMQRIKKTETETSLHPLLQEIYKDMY
Chain of Glucocorticoid receptor (Homo sapiens) (P04150 whole entry, looked up): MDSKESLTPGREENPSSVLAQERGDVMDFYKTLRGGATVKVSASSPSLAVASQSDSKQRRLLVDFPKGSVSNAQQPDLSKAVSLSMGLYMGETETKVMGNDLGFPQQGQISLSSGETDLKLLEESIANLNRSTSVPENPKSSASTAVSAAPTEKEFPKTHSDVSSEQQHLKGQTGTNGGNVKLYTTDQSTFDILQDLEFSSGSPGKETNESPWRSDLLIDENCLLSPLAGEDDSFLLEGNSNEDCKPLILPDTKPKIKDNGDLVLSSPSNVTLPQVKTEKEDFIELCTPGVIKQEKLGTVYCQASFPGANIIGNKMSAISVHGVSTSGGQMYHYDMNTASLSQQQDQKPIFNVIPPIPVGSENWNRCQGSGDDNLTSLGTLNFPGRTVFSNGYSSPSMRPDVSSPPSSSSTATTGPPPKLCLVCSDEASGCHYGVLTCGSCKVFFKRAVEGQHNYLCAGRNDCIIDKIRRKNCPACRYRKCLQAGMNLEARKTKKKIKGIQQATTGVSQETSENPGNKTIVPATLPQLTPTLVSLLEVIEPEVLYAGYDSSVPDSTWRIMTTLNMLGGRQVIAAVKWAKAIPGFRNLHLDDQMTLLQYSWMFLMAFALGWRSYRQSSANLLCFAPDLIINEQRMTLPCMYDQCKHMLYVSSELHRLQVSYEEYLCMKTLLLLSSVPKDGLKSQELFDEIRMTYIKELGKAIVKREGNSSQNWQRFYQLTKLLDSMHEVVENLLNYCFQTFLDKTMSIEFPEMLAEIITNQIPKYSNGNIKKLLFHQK

On to `Cc1c2oc3c(C)ccc(C(=O)N[C@@H]4C(=O)N[C@H](C(C)C)C(=O)N5CCC[C@H]5C(=O)N(C)CC(=O)N(C)[C@@H](C(C)C)C(=O)O[C@@H]4C)c3nc-2c(C(=O)N[C@@H]2C(=O)N[C@H](C(C)C)C(=O)N3CCC[C@H]3C(=O)N(C)CC(=O)N(C)[C@@H](C(C)C)C(=O)O[C@@H]2C)c(N)c1=O` (I: T[dV]P[Sar][NMeV] / II: T[dV]P[Sar][NMeV]; ester I:1-I:C, II:1-II:C; linker I:N-II:N via Actinocin(9to1)), for which the Potency in [1] is 126 nM (active) and 112 nM (active). The outcome in test [2] and in test [3] was inactive.
Consider `O=c1ccc2ccccc2o1`, for which the compound was called inactive in test [4], in [7] and in test [3]. Besides, the Potency result in test [5] is “inactive”. Moreover, the max response in test [6] was -0.417% and -9.49%.
Turning to `C[C@H]1C[C@H]2[C@@H]3CCC4=CC(=O)C=C[C@]4(C)[C@@]3(Cl)[C@@H](O)C[C@]2(C)[C@@]1(O)C(=O)CO`, the Potency result in [1], in test [5] and in [8] was “inactive” in each case. In addition, the compound was classed as inactive in test [4], in [2] and in test [3].
`CN(C)/N=N/c1nc[nH]c1C(N)=O`: the max response came to 24% in test [9] and 27.5% in test [6]. Also, the Potency entry in test [10] and in test [5] was “inactive” throughout. The compound was called inactive in [4], in [7] and in test [3].
Turning to `C[C@]12CC[C@@H]3c4ccc(O)cc4CC[C@H]3[C@@H]1CC[C@@H]2O`, the Potency in [1] is 7.08 µM (active); in [5], 39.8 µM (active). Moreover, in test [8], the Potency entry was “inactive”. In addition, the compound was called inactive in [2] and in test [7]. The max response in test [6] is 6.82%.
On to `O=C1OC(c2ccc(O)cc2)(c2ccc(O)cc2)c2ccccc21`, for which the Potency in test [5] was 39.8 µM (active). The Potency result in [8] was “inactive”. Further, the compound was classed as inactive in [2], in test [7] and in test [3]. Moreover, the max response in [6] is 14.6% and 3.81%.
Turning to `C=C(CC)C(=O)c1ccc(OCC(=O)O)c(Cl)c1Cl`, in test [3], the result was inactive.
Take `C=CCc1ccc(O)c(OC)c1`: the max response in test [9] was 11.6% and 2.37%; in test [6] it was -13.4% and -16.3%. Also, the Potency entry in test [10] and in test [5] was “inactive” throughout. Besides, the result in test [4] and in test [7] was inactive.
Turning to `CC(C)(C)CC(C)(C)c1ccc(OCCOCC[N+](C)(C)Cc2ccccc2)cc1`, the result in test [4] and in [2] was inactive.
In the case of `Oc1c(I)cc(Cl)c2cccnc12`, in test [1], the Potency is 28.2 µM (active). Moreover, the result in test [2] and in [3] was inactive.
As for `COC1=CC(=O)C[C@@H](C)[C@]12Oc1c(Cl)c(OC)cc(OC)c1C2=O`, the outcome in test [2] and in test [3] was inactive.
Consider `Oc1ccc(O)cc1`, for which the outcome in [3] was inactive.
Take `CN(C)C(=S)SC(=S)N(C)C`: the Potency result in test [1], in [10], in test [5] and in test [8] was “inactive” in each case. Moreover, the max response amounted to 6.78% in [9] and 0.136% in test [6]. Further, the call in [4], in [2], in [7] and in test [3] was inactive.
With `CC/C(=C(/CC)c1ccc(O)cc1)c1ccc(O)cc1`, the Potency result in [8] was “inactive”. The outcome in [2], in test [7] and in test [3] was inactive. Further, the max response in test [6] was -0.375%.
On to `CC(C)(Oc1ccc(Cl)cc1)C(=O)O`, for which the Potency result in [1], in [5] and in [8] was “inactive” each time. For the same compound, the compound was called inactive in test [4], in test [2], in test [7] and in [3]. For the same compound, the max response in test [6] was -16.7%.
